Source: PubChem BioAssay AID529 (NMMLSC, 2006)
About 50 (0.2%) of roughly 24,000 compounds were called active. Another 9% or so got no clear call; they are omitted.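 The calls were made as follows: active = inhibition above 50%; inconclusive = compound itself fluorescent, judged against control cell fluorescence; inactive = the rest.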 Shown is part of a subset that was picked to be rich in actives.

biological target: Integrin alpha-4 (Homo sapiens) (UniProt P13612); assay: inhibitors of LDV-FITC binding to Mn2+-activated VLA-4, primary screen, Jurkat cells (AID 529); conditions: LDV-FITC binding with Mn2+, flow cytometry, active compounds read high, 100% = Mn2+-driven binding gain fully reversed, screened at 10 µM (by protocol);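 also: 0% = Mn2+ stimulated cells lacking compound and 100% = ligand binding without Mn2+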
Sequence (P13612 whole entry, looked up): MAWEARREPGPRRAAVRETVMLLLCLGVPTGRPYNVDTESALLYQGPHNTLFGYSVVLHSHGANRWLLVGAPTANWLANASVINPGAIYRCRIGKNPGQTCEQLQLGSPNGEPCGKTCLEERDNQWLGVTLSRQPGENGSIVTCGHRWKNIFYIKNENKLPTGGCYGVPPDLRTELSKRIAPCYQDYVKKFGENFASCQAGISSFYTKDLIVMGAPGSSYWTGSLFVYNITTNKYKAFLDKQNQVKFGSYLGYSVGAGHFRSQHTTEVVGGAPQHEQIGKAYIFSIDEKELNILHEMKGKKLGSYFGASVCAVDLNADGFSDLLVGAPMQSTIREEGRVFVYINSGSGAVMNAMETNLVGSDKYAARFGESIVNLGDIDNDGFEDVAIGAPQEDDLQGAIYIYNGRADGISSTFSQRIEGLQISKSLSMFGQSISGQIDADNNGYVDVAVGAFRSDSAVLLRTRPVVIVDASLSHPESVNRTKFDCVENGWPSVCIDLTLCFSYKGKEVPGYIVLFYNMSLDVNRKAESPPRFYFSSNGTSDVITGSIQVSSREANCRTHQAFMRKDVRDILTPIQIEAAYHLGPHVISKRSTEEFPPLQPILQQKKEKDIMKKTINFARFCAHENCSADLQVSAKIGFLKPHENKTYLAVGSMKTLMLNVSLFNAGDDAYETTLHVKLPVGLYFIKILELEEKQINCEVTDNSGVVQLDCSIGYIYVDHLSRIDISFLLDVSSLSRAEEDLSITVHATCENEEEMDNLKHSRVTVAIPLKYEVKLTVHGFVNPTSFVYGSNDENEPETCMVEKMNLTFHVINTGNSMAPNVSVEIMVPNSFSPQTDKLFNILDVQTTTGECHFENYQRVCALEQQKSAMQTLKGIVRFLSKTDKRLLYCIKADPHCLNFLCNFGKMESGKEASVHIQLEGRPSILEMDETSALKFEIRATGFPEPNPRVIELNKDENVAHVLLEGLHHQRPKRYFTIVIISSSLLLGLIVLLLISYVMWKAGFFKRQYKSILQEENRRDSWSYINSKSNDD

SMILES | inhibition
O=S(=O)(NCc1ccccc1Cl)c1cnc[nH]1 | -2% (inactive)
O=C(CSC1=Nc2ccccc2C2=NC(c3ccccc3)C(=O)N12)NCC1CCCO1 (stereo not drawn) | 3% (inactive)
CC(Sc1sc(=S)sc1SC(C)C(=O)O)C(=O)O (stereo not drawn) | -53.5% (inactive)
Cc1ccc(C)c(N2CCN(C(=O)CCc3nc4ccccc4[nH]3)CC2)c1 | -5% (inactive)
Cc1oc(C)c(C(=O)NCCCC(=O)O)c1C(=O)NCCCC(=O)O | 5% (inactive)
CCn1c(=O)cc(SCC(=O)NCc2ccc3c(c2)OCO3)c2ccccc21 | 5% (inactive)
NC(=O)C1(N2CCCCC2)CCN(C(=O)c2ccc(C#Cc3ccccc3)o2)CC1 | 3% (inactive)
CCn1c(CSc2ncccn2)nnc1SCC(=O)N1c2ccccc2CC1C (stereo not drawn) | 5.5% (inactive)
CCOc1ccc(CCNC(=O)C2CCN(c3ccc(N4CCOCC4)nn3)CC2)cc1OCC | -6% (inactive)
CCOC(=O)c1cccc(NC(=O)CCc2c(C)nc3ncnn3c2C)c1 | 10% (inactive)
O=S(=O)(Nc1ccccn1)c1ccc(Oc2ccccc2)cc1 | -1.3% (inactive)
CCOC(=O)N1CCC(NC(=O)CN2C(=O)COc3ccc(C(C)(C)C)cc32)CC1 | 7% (inactive)
Cc1cc(N2C(=O)c3ccc(C(=O)NCc4ccccc4)cc3C2=O)no1 | 3% (inactive)
Cc1ccc(C(=O)N(CN2CCCC2=O)c2ccc(F)cc2)cc1 | -10% (inactive)
COc1ccc(CCNC(=O)CSc2nnc(CNC(=O)c3cccs3)o2)cc1OC | 13% (inactive)
Brc1cnc(N2CCCC2)nc1N1CCCCC1 | -21% (inactive)
CCN(CC)CCNC(=O)Cn1cnc2sc(C)c(S(=O)(=O)N3CCOCC3)c2c1=O | 0% (inactive)
COc1ccc(C2C(C(=O)Nc3ccccc3OC)=C(C)Nc3nnnn32)c(OC)c1 (stereo not drawn) | 3% (inactive)
CN(C)S(=O)(=O)c1cccc(C(=O)Nc2cccnc2)c1 | -37.5% (inactive)
CCOc1ccc(OCC)c(NC(=O)CN(C)S(=O)(=O)c2cccc3nsnc23)c1 | 5% (inactive)
COc1ccc(NC(=O)CN2CCN(S(=O)(=O)c3ccc(F)cc3)CC2)cc1Cl | 9% (inactive)
CCOc1ccc(NC(=O)N(CCC(C)C)C(C)c2ccco2)cc1 (stereo not drawn) | -12% (inactive)
CCOC(=O)N1CCC(NC(=O)c2cnn3ccccc23)CC1 | 2.5% (inactive)
CCOC(=O)CSc1nnc(CNC(=O)c2ccco2)n1-c1ccc(F)cc1 | 14% (inactive)
O=C(Nc1nc2ccc(S(=O)(=O)N3CCCC3)cc2s1)C1CCCO1 (stereo not drawn) | -33.5% (inactive)

SMILES | inhibition
Cc1ccccc1C(=O)NCCN=C1NS(=O)(=O)c2ccccc21 | -4% (inactive)
O=C(NCc1ccc2c(c1)OCO2)c1cc2c(s1)CS(=O)(=O)C2 | -4% (inactive)
Cc1cc(=O)n2nc(N3CCCC(C(=O)N4CCN(C)CC4)C3)sc2n1 (stereo not drawn) | -12.3% (inactive)
N#CCCn1cnc2ccccc21 | -16.5% (inactive)
CCOC(=O)CN1CC23C=CC(O2)C(C(=O)Nc2ccc(F)cc2)C3C1=O (stereo not drawn) | -44.5% (inactive)
Cc1cccc(NC(=O)CSc2nnc(NC(=O)CN3CCOCC3)s2)c1 | -21% (inactive)
CCOC(=O)C1CCN(C(=O)C2CCN(S(=O)(=O)c3c(C)noc3C)CC2)CC1 | 10% (inactive)
CCCC(=O)N1c2ccccc2NC2=C(C(=O)CCC2)C1c1ccc(F)cc1 (stereo not drawn) | -5.3% (inactive)
CCOc1ccc(CNC(=O)C2CC(=O)N(C3CCCC3)C2)cc1OC (stereo not drawn) | 28% (inactive)
Cc1c(C(=O)Nc2ccccc2Cl)oc2ccc(S(=O)(=O)N3CCC4(CC3)OCCO4)cc12 | -8% (inactive)
CCCN1CCN(CCCNC(=O)CN2C(=O)COc3ccccc32)CC1 | 1% (inactive)
CC(NC(=O)CN1CCN(Cc2ccc(Cl)cc2)C1=O)c1ccc2c(c1)OCCO2 (stereo not drawn) | 4% (inactive)
Cc1cc(C)c2c(n1)nn1c(N3CCOCC3)cc(C)nc21 | -14% (inactive)
OCc1n[nH]c(CO)n1 | 2% (inactive)
O=C(CSc1nc2ncccc2[nH]1)Nc1ccc2c(c1)OCCO2 | -23% (inactive)
OCCNCCCCOc1ccccc1F | -13.5% (inactive)
CCC(C)Sc1nnc(-c2c[nH]c3ccccc23)n1CCOC (stereo not drawn) | 10% (inactive)
COc1ccc(C2CC(c3ccc(C)cc3)Nc3ncnn32)cc1 (stereo not drawn) | -3.7% (inactive)
Cc1ccc(N2C(=O)c3oc4ccccc4c(=O)c3C2c2cccnc2)nc1 (stereo not drawn) | -22% (inactive)
CCOC(=O)c1ccn(-c2nc(-c3ccco3)cc(C(F)(F)F)n2)n1 | -5% (inactive)
O=C(NC1(C(F)(F)F)N=C2SCCN2C1=O)c1ccco1 (stereo not drawn) | -21% (inactive)
O=C(NCc1ccccn1)c1cnc2sccn2c1=O | -2% (inactive)
COc1ccccc1N1CCN(Cc2nnnn2CCc2ccccc2)CC1 | -8% (inactive)
Cc1nc2nc(SCC(=O)NCc3ccco3)nn2c(C)c1Cc1ccccc1 | -12.3% (inactive)
CCCCC(CC)C(=O)Nc1ccc(Cl)cn1 (stereo not drawn) | -17.5% (inactive)

SMILES | inhibition
COc1ccc(S(=O)(=O)NC2(C(F)(F)F)N=C3SCCN3C2=O)cc1 (stereo not drawn) | -5% (inactive)
Cc1ccc(-c2nc(CS(=O)CC(=O)NC3CCCC3)c(C)o2)cc1 (stereo not drawn) | -15% (inactive)
C=C1c2cc(CC)ccc2NC(=O)N1c1ccc(C)cc1 | -2% (inactive)
Cc1nc(CNS(=O)(=O)c2cccnc2)cs1 | -1% (inactive)
O=C1OC(NC(=O)c2ccccc2)C(N2CCOCC2)=C1Cl (stereo not drawn) | 6% (inactive)
O=C(O)C1CCN(S(=O)(=O)N2CCOCC2)CC1 | 0% (inactive)
O=C(c1ccccc1)c1cccn1CC(=O)N1CCN(c2ccc(F)cc2)CC1 | 49% (inactive)
COc1ccc(Cl)cc1S(=O)(=O)N1CCN(CC(=O)C(C)(C)C)CC1 | 14% (inactive)
Clc1ccc(Cn2ncc3c(NCc4cccnc4)ncnc32)cc1 | -0.5% (inactive)
Cn1c(=O)[nH]c(=O)c2c1nc(NCCCn1ccnc1)n2Cc1cccc(Br)c1 | -22.5% (inactive)
COc1ccc(NC(=O)C2CCCN(S(=O)(=O)c3cccc4cccnc34)C2)cc1 (stereo not drawn) | 0% (inactive)
COCCCNC(=O)c1ccc2c(c1)ncn2-c1ccccc1OC | -35% (inactive)
C=CCSc1nnc(Cn2c(=O)sc3ccccc32)n1C | 5% (inactive)
O=C(NCc1ccco1)c1cccn2c(=O)c3cc(Br)ccc3nc12 | -34% (inactive)
COCCn1c(=O)[nH]c2cc(C(=O)NCc3cccnc3)ccc2c1=O | -22% (inactive)
CCOc1ccc(Cn2nnc(C(=O)NCc3ccccc3)c2N)cc1 | -1% (inactive)
CCOc1ccc(C(=O)N(Cc2ccc(N(C)C)cc2)C2CCS(=O)(=O)C2)cc1 (stereo not drawn) | -24.5% (inactive)
O=C(CC(NS(=O)(=O)c1ccc(Cl)cc1)c1ccco1)NC1CCCC1 (stereo not drawn) | 1% (inactive)
Cn1c(=O)cc(OCCCC(=O)N2CCN(Cc3ccc4c(c3)OCO4)CC2)c2ccccc21 | 7% (inactive)
CSC1=NCCN1C(=O)c1ccc(S(=O)(=O)N2CCOCC2)cc1 | 1% (inactive)
CCOC(=O)C1(C(F)(F)F)N=C(N(C)C)OC(N(C)C)=N1 | 20% (inactive)
CC1CCCCC1NC(=O)CCS(=O)(=O)c1cccc2nonc12 (stereo not drawn) | 12% (inactive)
O=C(Nc1ccn(Cc2ccc(F)cc2)n1)c1ccncc1 | 4% (inactive)
Cc1cc(=O)n2nc(N3CCCC3C(=O)NCCCN3CC(C)CC(C)C3)sc2n1 (stereo not drawn) | -1% (inactive)
Cc1nc(C)c2c(c1C(F)(F)F)-c1ccccc1C2(F)F | -6.5% (inactive)

SMILES | inhibition
Cc1ccc(-n2nc3c(c2NC(=O)c2ccc4c(c2)OCO4)CSC3)c(C)c1 | 13% (inactive)
Cc1ccc(NC(=O)CSc2nnc(-c3cnccn3)n2Cc2ccco2)cc1C | -19.5% (inactive)
CCn1cc(C(=O)N2CC=C(c3ccccc3)CC2)c(=O)c2ccc(C)nc21 | 4% (inactive)
CN(C(=O)C1CCOC1)c1nnc(-c2cccnc2)s1 (stereo not drawn) | -8% (inactive)
COc1cccc(OCC(=O)Nc2ccccc2C(N)=O)c1 | -12% (inactive)
CCN(CC(=O)Nc1ccc2c(c1)OCCO2)Cc1cc(=O)oc2cc(C)c(C)cc12 | -1.5% (inactive)
COc1ccccc1Cn1c(=S)[nH]c2cc(C(=O)N3CCN(C)CC3)ccc2c1=O | 15% (inactive)
Cc1ccc2c(c1)N(CCCC(=O)NCc1cccnc1)C(=O)CO2 | -5% (inactive)
CC1=NCCN1S(=O)(=O)c1ccc(Br)c(C)c1 | -21.5% (inactive)
CN(C)CCCNC(=O)c1ccc2[nH]c3ccccc3c2c1 | -6% (inactive)
OCc1nc(CO)n(Cc2ccccc2)n1 | -2.3% (inactive)
CC(C)OCCCNC(=O)CNC(=O)c1cccs1 | 10% (inactive)
COc1ccccc1CNC(=O)Cn1cc2c(n1)CCCC2 | -2% (inactive)
CCOC(=O)N1CCN(C(=O)c2cn(C)c3ccc(S(=O)(=O)N4CCCC4)cc3c2=O)CC1 | -13% (inactive)
CCn1c(SCC(=O)Nc2ccccc2F)nc2c(c1=O)SC(C)C2 (stereo not drawn) | 3.3% (inactive)
COc1ccc(NC(=O)c2c(SC)nsc2SC)cc1 | -23% (inactive)
CC(NC(=O)COc1ccccc1)C(=O)NC1=NCCS1 (stereo not drawn) | -18.5% (inactive)
C=CCN(CC=C)C(=O)CN1C(=O)c2ccccc2C1=O | -1% (inactive)
COc1cc2c(cc1OC)C(c1ccc(C)o1)CC(=O)N2 (stereo not drawn) | 3% (inactive)
Cc1ccc(C)c(NC(=O)CSc2nnc(Cc3cccn3C)n2-c2ccc(F)cc2)c1 | 10% (inactive)
Cc1cc(C)cc(N(CC(=O)NCC2CCCO2)S(=O)(=O)c2c(C)noc2C)c1 (stereo not drawn) | -10% (inactive)
CCCCc1nccn1CCn1ccnc1CCCC | -5% (inactive)
Cc1ccc(C)c(N(CC(=O)NCc2ccco2)C(=O)CCC(=O)Nc2ccccn2)c1 | -3% (inactive)
